SMILES strings stand for the structures. Records with an inconclusive call do not appear. Activity calls are given as the source filed them. The calls were made as follows: active = hit-call score of the fitted dose curve at least 0.9, where 1 is the maximum; inconclusive = response in the unintended direction; inactive = score below 0.9.

Broadly, the AC50 is the concentration at which the activity in the assay is half-maximal.

Sequence of Oxysterols receptor LXR-alpha (Homo sapiens) (Q13133 whole entry, looked up, the tested form may be a part): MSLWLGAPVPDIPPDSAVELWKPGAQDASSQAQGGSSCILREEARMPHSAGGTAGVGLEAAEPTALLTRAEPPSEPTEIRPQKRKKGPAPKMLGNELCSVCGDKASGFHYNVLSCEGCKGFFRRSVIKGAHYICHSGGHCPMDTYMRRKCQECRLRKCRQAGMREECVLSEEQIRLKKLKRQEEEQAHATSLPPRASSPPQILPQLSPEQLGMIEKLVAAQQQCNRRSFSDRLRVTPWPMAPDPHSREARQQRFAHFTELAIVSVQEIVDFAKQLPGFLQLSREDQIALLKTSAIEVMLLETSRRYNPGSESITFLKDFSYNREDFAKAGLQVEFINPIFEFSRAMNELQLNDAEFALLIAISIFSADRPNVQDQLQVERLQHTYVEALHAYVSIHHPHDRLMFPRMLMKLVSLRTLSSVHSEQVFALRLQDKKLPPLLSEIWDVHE

For the first assay, the target named is Glucocorticoid receptor (Homo sapiens) (UniProt P04150). The assay is described as follows: ATG_GR_TRANS: Attagene TRANS-FACTORIAL HepG2 Assay for human Glucocorticoid Receptor (GR) (AID 2282978).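 Also: activators score as hits since higher reporter transcript over DMSO is fitted.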 To be noted: HepG2 Attagene TRANS GR reporter, mRNA transcription. In a few lines: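 Exogenous NR-GAL4 fusion activity was assessed through induced GAL4-UAS reporter transcripts in transfected human HepG2 cells, quantified after 24 h by RT-PCR and fluorescent capillary electrophoresis with DMSO as baseline.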
Sequence of Glucocorticoid receptor (Homo sapiens) (P04150 whole entry, looked up, the tested form may be a part): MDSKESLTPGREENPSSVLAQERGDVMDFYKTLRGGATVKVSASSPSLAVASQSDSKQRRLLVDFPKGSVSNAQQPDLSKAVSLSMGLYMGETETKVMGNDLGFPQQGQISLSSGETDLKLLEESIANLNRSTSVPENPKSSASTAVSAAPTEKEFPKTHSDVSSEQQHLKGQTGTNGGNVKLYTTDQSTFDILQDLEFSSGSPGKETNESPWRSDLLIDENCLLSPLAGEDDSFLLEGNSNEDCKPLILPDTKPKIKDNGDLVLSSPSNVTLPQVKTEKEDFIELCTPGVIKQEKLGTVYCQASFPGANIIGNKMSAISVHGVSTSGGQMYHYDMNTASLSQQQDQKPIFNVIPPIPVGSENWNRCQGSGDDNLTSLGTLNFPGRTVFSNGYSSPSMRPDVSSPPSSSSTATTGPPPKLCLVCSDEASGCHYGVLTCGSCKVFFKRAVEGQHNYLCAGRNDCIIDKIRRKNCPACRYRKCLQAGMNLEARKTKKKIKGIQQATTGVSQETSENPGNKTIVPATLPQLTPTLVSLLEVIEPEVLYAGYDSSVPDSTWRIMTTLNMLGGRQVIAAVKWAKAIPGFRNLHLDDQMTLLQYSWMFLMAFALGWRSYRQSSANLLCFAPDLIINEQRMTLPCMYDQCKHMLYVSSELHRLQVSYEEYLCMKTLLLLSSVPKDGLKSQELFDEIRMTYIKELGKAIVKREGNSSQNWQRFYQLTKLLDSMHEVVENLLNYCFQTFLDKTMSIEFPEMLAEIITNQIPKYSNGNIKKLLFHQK
As for `C#C[C@]1(O)CC[C@H]2[C@@H]3CCC4=CC(=O)CC[C@@H]4[C@H]3CC[C@@]21CC`, the outcome was inactive. Still for that read-out and setting: with `CCCCC(CC)CN1C(=O)C2C3C=CC(C3)C2C1=O` (centres undefined) the entry was “inactive”; with `CCOC(=O)C(C)Oc1ccc(Oc2cnc3cc(Cl)ccc3n2)cc1` (centres undefined), “inactive”.

Turning to `c1ccc2[nH]c(-c3cscn3)nc2c1`, the molecule was classed as inactive. Turning to `CCC(O)=C1C(=O)CC(C(=O)O)CC1=O` (centres undefined), the molecule was classed as inactive. On the same count and under the same terms, with `CSC(=O)c1cccc2nnsc12` the entry was “inactive”; with `CC1(C)C(C=C(Cl)Cl)C1C(=O)OCc1cccc(Oc2ccccc2)c1` (centres undefined), “inactive”; with `CCOC(=O)[C@H](C)Oc1ccc(Oc2nc3ccc(Cl)cc3o2)cc1`, “inactive”.

As to `C=CCOC(Cn1ccnc1)c1ccc(Cl)cc1Cl` (centres undefined), the outcome was inactive. On the same count and under the same terms, with `CCCCC(CC)COC(=O)c1ccccc1C(=O)O` (centres undefined) the entry was “inactive”. On the same count and under the same terms, with `S=C(S)NCCNC(=S)S.[Mn+2].[S-]C([S-])=NCCN=C([S-])[S-].[Zn+2]` the entry was “inactive”. The same measure, in the same setting: with `CC(=O)S[C@@H]1CC2=CC(=O)CC[C@]2(C)[C@H]2CC[C@@]3(C)[C@@H](CC[C@@]34CCC(=O)O4)[C@H]12` the entry was “inactive”; with `COC(=O)c1ccccc1S(=O)(=O)NC(=O)Nc1nc(OC(F)F)cc(OC(F)F)n1`, “inactive”; with `CCCCCOC(=O)COc1cc(N2C(=O)C3=C(CCCC3)C2=O)c(F)cc1Cl`, “inactive”.

For the molecule `N[C@@H](Cc1cc(I)c(Oc2ccc(O)c(I)c2)c(I)c1)C(=O)O`, the result was inactive.

In a further assay the target is Oxysterols receptor LXR-alpha (Homo sapiens) (UniProt Q13133). Put plainly: ATG_LXRa_TRANS: Attagene TRANS-FACTORIAL HepG2 Assay for human Liver X Receptor alpha (LXRa) (AID 2282980). The conditions noted are these: HepG2 Attagene TRANS reporter, LXRa transactivation. Summed up:
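In this multiplexed TRANS system, compounds act on HepG2 cells carrying GAL4-UAS reporter units and a receptor-GAL4 fusion for 24 h. Induced reporter RNA is amplified, fluorescently labelled and sized by capillary electrophoresis, with DMSO as baseline.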
Regarding `COC(=O)c1ccccc1C(=O)O`, the molecule was called inactive. Still for that read-out and setting: with `C#C[C@]1(O)CC[C@H]2[C@@H]3CCC4=CC(=O)CC[C@@H]4[C@H]3CC[C@@]21CC` the entry was “inactive”. Still for that read-out and setting: with `CCOC(=O)COc1cc(-n2ncc(C(F)(F)F)c(C)c2=O)c(F)cc1Cl` the entry was “inactive”; with `CCCCC(CC)CN1C(=O)C2C3C=CC(C3)C2C1=O` (centres undefined), “inactive”; with `CCOC(=O)C(C)Oc1ccc(Oc2cnc3cc(Cl)ccc3n2)cc1` (centres undefined), “inactive”.

`c1ccc2[nH]c(-c3cscn3)nc2c1`: the concentration at half-maximal activity (AC50) was 27.2 µM (active). For `CCC(O)=C1C(=O)CC(C(=O)O)CC1=O` (centres undefined), the call was inactive.

In the case of `O=C(O)c1ccccc1`, the outcome was inactive. With `CC(=O)[C@H]1CC[C@H]2[C@@H]3CCC4=CC(=O)CC[C@]4(C)[C@H]3CC[C@]12C`, the call was inactive. With `CC1(C)C(C=C(Cl)Cl)C1C(=O)OCc1cccc(Oc2ccccc2)c1` (centres undefined), the molecule was classed as inactive. On to `CCNc1nc(N)nc(Cl)n1`, for which the result was inactive. The same measure, in the same setting: with `CCCCOC(=O)C(C)Oc1ccc(Oc2ccc(C(F)(F)F)cn2)cc1` (centres undefined) the entry was “inactive”; with `O=C(O)C1(C(=O)Nc2ccc(Cl)cc2Cl)CC1`, “inactive”; with `CCOC(=O)[C@H](C)Oc1ccc(Oc2nc3ccc(Cl)cc3o2)cc1`, “inactive”. Same read-out and setting: with `CCCCC(CC)COC(=O)c1ccccc1C(=O)O` (centres undefined) the entry was “inactive”.

For the molecule `CCCOC(=O)NCCCN(C)C`, the molecule was classed as inactive. Same read-out and setting: with `COc1c(Cl)ccc(Cl)c1C(=O)O` the entry was “inactive”; with `S=C(S)NCCNC(=S)S.[Mn+2].[S-]C([S-])=NCCN=C([S-])[S-].[Zn+2]`, “inactive”; with `CC(C)(C)[C@@H](O)[C@@H](Cc1ccc(Cl)cc1)n1cncn1`, “inactive”.

Turning to `CC(=O)S[C@@H]1CC2=CC(=O)CC[C@]2(C)[C@H]2CC[C@@]3(C)[C@@H](CC[C@@]34CCC(=O)O4)[C@H]12`, the molecule was classed as inactive. The same measure, in the same setting: with `O=C(Nc1ccc([N+](=O)[O-])cc1Cl)c1cc(Cl)ccc1O` the entry was “inactive”; with `CCCCCOC(=O)COc1cc(N2C(=O)C3=C(CCCC3)C2=O)c(F)cc1Cl`, “inactive”. The same measure, in the same setting: with `N[C@@H](Cc1cc(I)c(Oc2ccc(O)c(I)c2)c(I)c1)C(=O)O` the entry was “inactive”; with `COCCO`, “inactive”.

For the origin of these results see PubChem BioAssay (EPA / NIEHS).
